This note sets out measurements from PubChem BioAssay (EPA / NIEHS).

The term AC50 denotes the concentration at which the activity in the assay is half-maximal.

What all share (settings): mRNA level, 48 h; actives raise or lower the signal
Read-out in experiment [1]: Bcl-2 (BAX) gene, BAX (gene 581)
The experiment is described as follows: LTEA_HepaRG_BAX: Life Technologies and Expression Analysis (LTEA) Assay for Bcl-2 (BAX) gene using HepaRG (AID 2283470). The gist of the method:
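HepaRG (human liver), 48 h exposure, duplicate wells. 8-pt curve, half-log from 100 uM, 0.5% DMSO. BAX transcript by TaqMan qRT-PCR; ACTB/GAPDH/POLR2A normalization; gain or loss vs DMSO baseline.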

Read-out in experiment [2]: adenosine kinase (ADK) gene, ADK (gene 132)
The experiment is described as follows: LTEA_HepaRG_ADK: Life Technologies and Expression Analysis (LTEA) Assay for adenosine kinase (ADK) gene using HepaRG (AID 2283471). The gist of the method: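 ADK expression quantified by qRT-PCR, normalised to three housekeeping genes, after 48 h exposure of HepaRG cells to eight concentrations (top 100 uM, half-log steps, duplicate, 0.5% DMSO). Up- or down-regulation fitted relative to vehicle.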

Read-out in experiment [3]: Alpha-fetoprotein (AFP) gene, AFP (gene 174)
The experiment is described as follows: LTEA_HepaRG_AFP: Life Technologies and Expression Analysis (LTEA) Assay for Alpha-fetoprotein (AFP) gene using HepaRG (AID 2283472). Summed up: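 HepaRG, single lot; 48 h post-plating -> serum-free induction medium; cpd 8-pt, 100 uM top, half-log, 0.5% DMSO, duplicate, 48 h. RNA -> qRT-PCR AFP, norm ACTB/GAPDH/POLR2A. Bidirectional fit vs DMSO.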

Read-out in experiment [4]: Apoptosis regulator Bcl-2 (Homo sapiens) (UniProt P10415)
Briefly: LTEA_HepaRG_BCL2: Life Technologies and Expression Analysis (LTEA) Assay for Bcl-2 gene using HepaRG (AID 2283475). The gist of the method: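 HepaRG, plated 48 h then switched to serum-free induction medium; dosed 48 h, 8 conc. (max 100 uM, half-log steps), duplicate, 0.5% DMSO. Lysis in RLT, RNA isolated, TaqMan qRT-PCR for BCL2; ACTB/GAPDH/POLR2A normalisation; bidirectional fit vs DMSO.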

Read-out in experiment [5]: Bcl-2 (BID) gene, BID (gene 637)
Briefly: LTEA_HepaRG_BID: Life Technologies and Expression Analysis (LTEA) Assay for Bcl-2 (BID) gene using HepaRG (AID 2283476). The gist of the method:
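Transcript levels of BID, measured by qRT-PCR and normalized to three housekeeping genes, were fitted bidirectionally against DMSO controls. Cells were HepaRG, dosed 48 h at up to 100 uM.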

Read-out in a further experiment: Caspase-3 (Homo sapiens) (UniProt P42574)
The experiment is described as follows: LTEA_HepaRG_CASP3: Life Technologies and Expression Analysis (LTEA) Assay for cysteine-aspartic acid protease (CASP3) using HepaRG (AID 2283477). Summed up: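 Differentiated HepaRG cells, plated 48 h, were treated in duplicate in serum-free induction medium for 48 h with eight half-log concentrations up to 100 uM in 0.5% DMSO. CASP3 mRNA measured by qRT-PCR, normalized to ACTB, GAPDH, POLR2A.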

Read-out in experiment [6]: Cytochrome P450 (CYP1A2), CYP1A2 (gene 1544)
Briefly: LTEA_HepaRG_CYP1A2: Life Technologies and Expression Analysis (LTEA) Assay for Cytochrome P450 (CYP1A2) using HepaRG (AID 2283479). The gist of the method: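 Differentiated human HepaRG cells in serum-free induction medium exposed 48 hours in duplicate to 8 half-log concentrations from 100 uM, 0.5% DMSO. CYP1A2 mRNA quantified by qRT-PCR, normalized to ACTB, GAPDH and POLR2A; bidirectional fitting versus DMSO.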

Read-out in experiment [7]: cysteine-aspartic acid protease (CASP8), CASP8 (gene 841)
The experiment is described as follows: LTEA_HepaRG_CASP8: Life Technologies and Expression Analysis (LTEA) Assay for cysteine-aspartic acid protease (CASP8) using HepaRG (AID 2283480). Summed up: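 Differentiated HepaRG cells in serum-free induction medium, 48 h exposure, eight-point half-log series from 100 uM in 0.5% DMSO, duplicates. CASP8 mRNA by qRT-PCR, normalized to ACTB, GAPDH, POLR2A; bidirectional fit versus DMSO.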

Read-out in experiment [8]: Cytochrome P450 (CYP2B6), CYP2B6 (gene 1555)
Briefly: LTEA_HepaRG_CYP2B6: Life Technologies and Expression Analysis (LTEA) Assay for Cytochrome P450 (CYP2B6) using HepaRG (AID 2283481). Summed up:
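Differentiated human HepaRG cells in serum-free induction medium, dosed in duplicate for 48 h over 8 half-log concentrations topping at 100 uM (0.5% DMSO). CYP2B6 mRNA measured by TaqMan qRT-PCR, normalized to ACTB, GAPDH, POLR2A; bidirectional fit versus DMSO.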

Read-out in experiment [9]: Cytochrome P450 2C19 (Homo sapiens) (UniProt P33261)
Briefly: LTEA_HepaRG_CYP2C19: Life Technologies and Expression Analysis (LTEA) Assay for CYP2C19 using HepaRG (AID 2283482). Summed up:
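Differentiated HepaRG cells in serum-free induction medium exposed 48 h in duplicate, 8 concentrations from 100 uM by half-log steps in 0.5% DMSO. CYP2C19 mRNA measured by TaqMan qRT-PCR, normalized to ACTB, GAPDH, POLR2A. Bidirectional fit versus DMSO.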

Read-out in a further experiment: CYP2C8 (gene 1558)
The experiment is described as follows: LTEA_HepaRG_CYP2C8: Life Technologies and Expression Analysis (LTEA) Assay for CYP2C8 using HepaRG (AID 2283483). The gist of the method: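 Differentiated HepaRG cells in serum-free induction medium exposed 48 h in duplicate to 8 half-log concentrations from 100 uM in 0.5% DMSO. CYP2C8 mRNA by qRT-PCR normalized to ACTB, GAPDH, POLR2A; bidirectional fit versus DMSO.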

Read-out in the next experiment: CYP2C9 (gene 1559)
The experiment is described as follows: LTEA_HepaRG_CYP2C9: Life Technologies and Expression Analysis (LTEA) Assay for CYP2C9 using HepaRG (AID 2283484). The gist of the method: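 Differentiated human HepaRG cells in serum-free induction medium were exposed 48 h to chemicals in 8-point half-log series from 100 uM (0.5% DMSO), in duplicate. CYP2C9 mRNA was measured by qRT-PCR, normalized to ACTB/GAPDH/POLR2A, with bidirectional fitting versus DMSO.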

Read-out in another experiment: CYP2E1 (gene 1571)
Briefly: LTEA_HepaRG_CYP2E1: Life Technologies and Expression Analysis (LTEA) Assay for CYP2E1 using HepaRG (AID 2283485). The gist of the method:
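Human liver line HepaRG, plated 48 h, then serum-free induction medium + chemical x 48 h; 8-pt CRC from 100 uM, half-log, 0.5% DMSO, n=2. Readout: CYP2E1 mRNA qRT-PCR vs ACTB/GAPDH/POLR2A; bidirectional fit vs DMSO.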

Read-out in the next experiment: CYP4A11 (gene 1579)
Briefly: LTEA_HepaRG_CYP4A11: Life Technologies and Expression Analysis (LTEA) Assay for CYP4A11 using HepaRG (AID 2283486). Summed up: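 Differentiated HepaRG cells, 48 h after plating, exposed in duplicate for 48 h to 8 half-log concentrations up to 100 uM in 0.5% DMSO in serum-free induction medium. CYP4A11 mRNA measured by TaqMan qRT-PCR, normalized to ACTB, GAPDH and POLR2A.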

Read-out in experiment [10]: DNA damage-inducible transcript 3 (DDIT3), DDIT3 (gene 1649)
Briefly: LTEA_HepaRG_DDIT3: Life Technologies and Expression Analysis (LTEA) Assay for DNA damage-inducible transcript 3 (DDIT3) using HepaRG (AID 2283488). Summed up:
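HepaRG plated 48 h, switched to serum-free induction medium, dosed 48 h (100 uM top, half-log, 8 pts, 0.5% DMSO, n=2); RNA isolated; DDIT3 by qRT-PCR; bidirectional curve fit vs DMSO.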

Read-out in experiment [11]: Pro-epidermal growth factor (Homo sapiens) (UniProt P01133)
Briefly: LTEA_HepaRG_EGF: Life Technologies and Expression Analysis (LTEA) Assay for Epidermal growth factor (EGF) using HepaRG (AID 2283489). The gist of the method: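 HepaRG cells (~100,000/well, 48 h pre-culture) exposed in duplicate for 48 h in serum-free induction medium to 8 half-log concentrations up to 100 uM in 0.5% DMSO. EGF mRNA by qRT-PCR, normalized to ACTB/GAPDH/POLR2A; bidirectional fit versus DMSO.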

Read-out in experiment [12]: Apolipoprotein A-V (APOA5) gene, APOA5 (gene 116519)
Briefly: LTEA_HepaRG_APOA5: Life Technologies and Expression Analysis (LTEA) Assay for Apolipoprotein A-V (APOA5) gene using HepaRG (AID 2283474). The gist of the method: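 Differentiated HepaRG cells in serum-free induction medium, exposed 48 h in duplicate to eight half-log concentrations topping at 100 uM (0.5% DMSO). APOA5 mRNA by Fluidigm TaqMan qRT-PCR, normalized to ACTB, GAPDH and POLR2A; bidirectional fit versus DMSO.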

Read-out in another experiment: BCL2L11 (gene 10018)
Briefly: LTEA_HepaRG_BCL2L11: Life Technologies and Expression Analysis (LTEA) Assay for Bcl-2 (BCL2L11) gene using HepaRG (AID 2283473). Summed up:
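Differentiated human HepaRG cells were exposed 48 h in serum-free induction medium to eight half-log concentrations up to 100 uM in 0.5% DMSO, in duplicate. BCL2L11 mRNA was quantified by TaqMan qRT-PCR, normalized to ACTB, GAPDH and POLR2A; induction or repression fitted versus DMSO.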

Molecules are shown by their SMILES. Activity calls are given as the source filed them. Rule for the calls: active = hit-call score of the fitted dose curve at least 0.9, where 1 is the maximum; inactive = score below 0.9.

Sequence of Apoptosis regulator Bcl-2 (Homo sapiens) (P10415 whole entry, looked up): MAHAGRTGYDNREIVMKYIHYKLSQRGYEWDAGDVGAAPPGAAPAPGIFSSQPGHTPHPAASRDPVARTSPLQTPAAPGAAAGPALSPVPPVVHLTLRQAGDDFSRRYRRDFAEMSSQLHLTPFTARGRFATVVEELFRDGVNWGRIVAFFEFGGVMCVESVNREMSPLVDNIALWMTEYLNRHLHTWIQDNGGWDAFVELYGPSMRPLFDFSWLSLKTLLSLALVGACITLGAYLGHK
Sequence of Caspase-3 (Homo sapiens) (P42574 whole entry, looked up): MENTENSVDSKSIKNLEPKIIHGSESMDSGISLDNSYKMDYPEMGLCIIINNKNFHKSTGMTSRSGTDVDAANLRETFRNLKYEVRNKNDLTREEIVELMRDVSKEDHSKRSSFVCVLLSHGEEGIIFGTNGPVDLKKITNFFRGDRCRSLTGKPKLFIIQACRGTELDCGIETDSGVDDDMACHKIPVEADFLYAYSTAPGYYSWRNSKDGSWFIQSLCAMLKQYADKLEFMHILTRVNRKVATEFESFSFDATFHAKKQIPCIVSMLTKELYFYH
Sequence of Cytochrome P450 2C19 (Homo sapiens) (P33261 whole entry, looked up): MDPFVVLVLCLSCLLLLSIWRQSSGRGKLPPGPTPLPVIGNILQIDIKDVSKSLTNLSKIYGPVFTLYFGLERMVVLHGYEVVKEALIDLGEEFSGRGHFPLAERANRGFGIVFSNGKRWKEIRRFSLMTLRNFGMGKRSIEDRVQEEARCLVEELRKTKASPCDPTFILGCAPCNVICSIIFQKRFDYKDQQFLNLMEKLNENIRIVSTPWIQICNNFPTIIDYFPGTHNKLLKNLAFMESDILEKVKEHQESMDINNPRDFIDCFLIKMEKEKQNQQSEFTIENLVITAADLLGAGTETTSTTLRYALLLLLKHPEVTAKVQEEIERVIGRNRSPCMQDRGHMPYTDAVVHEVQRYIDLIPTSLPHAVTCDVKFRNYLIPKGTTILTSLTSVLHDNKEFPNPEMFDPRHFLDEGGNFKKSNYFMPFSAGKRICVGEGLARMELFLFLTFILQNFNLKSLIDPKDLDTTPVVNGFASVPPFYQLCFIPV

As for `O=C1CCC(C2CCCCC2)CC1`, the compound was called inactive (in experiment [1]; in [2]; in experiment [3]; in [4]; in experiment [5]; in the experiment with Caspase-3 (Homo sapiens)). In addition, the outcome (in [7]; in experiment [8]; in experiment [9]; in the experiment with CYP2C8 (gene 1558); with CYP2C9 (gene 1559); with CYP2E1 (gene 1571)) was inactive. Further, the compound was classed as inactive (with CYP4A11 (gene 1579); in experiment [10]; in [11]). For the same compound, in experiment [6], the AC50 is 72.5 µM (active).
As to `O=c1c(-c2ccc(O)cc2)coc2cc(O)cc(O)c12`, the compound was classed as inactive in experiment [1], in experiment [2], in [3], in experiment [12], in [4] and in experiment [5]. The compound was called inactive (with Caspase-3 (Homo sapiens); in experiment [6]; in experiment [7]; in [8]; in [9]; with CYP2C8 (gene 1558)). Besides, the compound was classed as inactive (in the experiment with CYP2C9 (gene 1559); in the experiment with CYP2E1 (gene 1571); in the experiment with CYP4A11 (gene 1579); in experiment [10]; in experiment [11]).
With `CCCCCCCCCCCC[N+](C)(C)C`, the AC50 in experiment [1] is 84.6 µM (active); in experiment [4], 84.4 µM (active); in [8] it was 92.4 µM (active); in [9], 93.6 µM (active); in the experiment with CYP2C8 (gene 1558), 78.4 µM (active); with CYP2C9 (gene 1559), 91.4 µM (active). Moreover, the AC50 in the experiment with CYP2E1 (gene 1571) was 94.1 µM (active); with CYP4A11 (gene 1579) it was 76.2 µM (active); in experiment [10] it was 78.1 µM (active). Further, the compound was classed as inactive (in experiment [2]; in experiment [3]; in experiment [5]; with Caspase-3 (Homo sapiens); in [6]; in experiment [7]). The compound was called inactive in [11].
For `CCCOC(=O)c1cc(O)c(O)c(O)c1`, the result (in [2]; with BCL2L11 (gene 10018); in experiment [4]; in [5]; with Caspase-3 (Homo sapiens); in experiment [6]) was inactive. Besides, the outcome (in experiment [7]; with CYP2C8 (gene 1558); in the experiment with CYP2C9 (gene 1559); in experiment [10]; in experiment [11]) was inactive. Besides, the AC50 in [3] is 15.2 µM (active); in experiment [8], 0.674 µM (active); in [9], 0.793 µM (active); with CYP2E1 (gene 1571), 21.6 µM (active); in the experiment with CYP4A11 (gene 1579) it was 6.67 µM (active).
